Whole data set: some 25,000 sequences, median “ln(normalized median fluorescence intensity)” near 6.7, cut for the highest 2% near 10. Many of the other results were omitted from the sample, so the highest values are more common in it than they were.

The test system of the test is PfHDP1 homeodomain (GST-tagged). In words: gcPBM binding intensity (ln(normalized median fluorescence intensity)); higher = stronger DNA binding. The method, boiled down: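 GST-tagged P. falciparum DNA-binding domains produced in E. coli were incubated for 1 h on an Agilent 4 × 180k array of primer-extended double-stranded 36-bp intergenic genomic probes with negative controls. Binding intensity is the highest Masliner-normalised natural-log median intensity across replicate spots of either probe orientation, with bound protein detected by Alexa488 anti-GST antibody at 488 nm.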
Regarding TTTATATTTAAAAGGATGCACTACAAATTCTAAATA, the “gcPBM binding intensity (ln)” value was determined as 7.36.
For “AATTCGTACCTCATTTGTACATATATATATATATAT [XGTACX_site5513]” the value was 9.34; for “ATAAAGATATGACACACACACATATTATAGATATAT [CACACA_site7434]”, 6.69; for “CCCATGCATTTTTGCACACACATATATTTATAAATA [CACACA_site6785]”, 10.7.
For ATTATTAATAATTGTGTGCACAAATATTTATATGCT the value was 10.6; for “TATCTGTATTTATTCACACATATAAAATATAATTAA [CACACA_site5560]”, 6.36; for TGTATTCTCTTAGTAGTGCATTTGAAGATTATATAA, 8.81.
As for “ATATATATATATAATGCACACATTATGAATTATGTA [CACACA_site3384]”, the figure is 10.8; as for “GAAAAGCATAGATGCACACATATATATATATATATA [CACACA_site2169]”, 9.77.
Regarding “CTTACACCCATATATACACACATGTATATTTTATAT [CACACA_site4462]”, the “gcPBM binding intensity (ln)” value is 7.24.
Take “ATATATAGAATGTGTACACACATATGTATTTATATA [CACACA_site810]”: the “gcPBM binding intensity (ln)” value amounted to 6.7.
Regarding TCCAATTGTTCTAGTGTGCACATAAATAAATCTCAT, the “gcPBM binding intensity (ln)” value was 11.
For “ATATTTTTATGATGTATCCAAGAAATGGAACTATAT [CACACA_negctrl_site1268]” the value was 6.23; for ATTAAATTTCCTTGAGTGCACATTTTGTTAAAATAT, 9.29; for TTACAACATGAAAATGTGCACATATATATATATATA, 10.8.
For TTCATTCAAATTAACGTGCACATTATTAGTAAAAAC the value was 10.7; for “ATGAAAAAAAGACATGCATGTAAATATAAATTGCTT [TGCATGCA_site504]”, 6.68; for “GTGTATTTTGTGCGCACACACATGCAAAAAGAAATA [CACACA_site6660]”, 9.54.
For “TATAATAATAATAATAGTACGTATTATTAAAAAACT [XGTACX_site10]” the value was 6.58; for “TACATATTGCACAAATAAAAAAGAACAAAAAAAAAA [CACACA_negctrl_site1200]”, 10.9.
On to “TTTTATTTCTTTGCACCATTTTAAATACAAACAAAT [CACACA_negctrl_site1553]”, for which the “gcPBM binding intensity (ln)” value amounted to 11.
For “ATTTTACATATTTGCACACATATATTTATATACATA [CACACA_site854]” the value was 10.6; for “CAAAAAAACAAACACACACACACACCCATATATATA [CACACA_site3653]”, 6.85; for “AGGAACAATATATTTGCACACAAAAAATATATATTT [CACACA_site3316]”, 10.4.
In the case of “TTTATTTTTAACAGTGCACACATAACTTAATTATAT [CACACA_site8681]”, the “gcPBM binding intensity (ln)” value was found to be 9.52.
As for “TTTATTATACAAAATTGTACTTTATAATTTTATGTA [XGTACX_site5846]”, the figure is 6.31; as for CTTTATATATATTGCGTGCACATTTTTTTTTTTTTT, 9.4.
As for “AGAGAGATGACAAAAAGATGAATAACGTTAAGGGAT [XGTACX_negctrl_site120]”, the figure is 7.4; as for TCCATATGCAAACTGGTGCACAAGTAGCTTTTATAT, 10.8.
On to “ATTTAACAACTTCAAACACACAATATAGATTTATAT [CACACA_site7067]”, for which the “gcPBM binding intensity (ln)” value was 6.6.
As for “ATATATGTATGTTAGACACACATATTATAATATGTT [CACACA_site116]”, the figure is 6.5; as for “TTTTCATTTTTCTTTACACACATATATATATATATA [CACACA_site2236]”, 9.23.
For “TTATGTTATATATACACACACAAAAGAAAAAAAAAA [CACACA_site2987]” the value was 6.48.
As for “TACTTATTATGAAACACACACCAAAACTACAGAATA [CACACA_site6265]”, the figure is 7.04.
Regarding “ATATATATTTTTTAAACACACACATAAATATTTGTG [CACACA_site8936]”, the “gcPBM binding intensity (ln)” value amounted to 6.94.
As for “GAAAAATTAATAAATAAACACACATATATATATATA [CACACA_site8835]”, the figure is 9.29; as for “AAAAAAAAAAAAAAGAGTACACAGACGTTCAAAGGT [XGTACX_site7566]”, 6.85; as for “AAAAAAAAAAAACACACACACACACCCAAATATATA [CACACA_site150]”, 6.84.
For “ATATATTTTTTGAATACACACATATTATCTGTAATA [CACACA_site4826]” the value was 6.45.
For “GAAAATAGAAAAAGCACACATATATTTTGGAATGTA [CACACA_site551]” the value was 6.5; for “TTTGTTAATTATAAATGTACATATTATATATATATA [XGTACX_site8870]”, 8.42; for “TTTCTATATGGATTTGCACACATAAAAATGCTTATA [CACACA_site8751]”, 10.2.
For AGGTATATATTACAAGTGCACTGTAAAATTAAAATT, the “gcPBM binding intensity (ln)” value came out at 10.5.
For “AATATAACTTTTTGCACACTTAATTTTTTTTTTTAA [CACACA_site3365]”, the “gcPBM binding intensity (ln)” value was 10.6.
For ATATATATAACAAAAGTGCATTAAGGGGATGCTATA the value was 8.66.
As for “TTAATTTATTTATGCACACATATATAATTACACATA [CACACA_site4544]”, the figure is 10.7; as for “TATTTAACACCTTATACACACTTTCTTCCTTTTTTA [CACACA_site4590]”, 7.12.
In the case of “TGCCCTAACCATACTACACACACTGCTCAAAATAGT [CACACA_site2219]”, the “gcPBM binding intensity (ln)” value turned out to be 7.09.
Consider “CAATTAAATATATGAACACACATGTGAACTTTCTAT [CACACA_site3977]”, for which the “gcPBM binding intensity (ln)” value came to 6.36.
As for “ATATTTTCAGTTCTCCATTATGTTCCCATTATTTTT [CACACA_negctrl_site990]”, the figure is 7.03; as for “AATATAAAAATGCACACACACAAAAAAAAAAAAAAA [CACACA_site6546]”, 9.21.
As for “GTATGGCGTATCATATGTACTAAAAAAAAATAAAAA [XGTACX_site5101]”, the figure is 6.49; as for “TATACATATGTATGCACACATACATACCCATATAAT [CACACA_site5842]”, 9.42.
As for “TAATATAATATATGCACACAAATATGTATATATGTG [CACACA_site2134]”, the figure is 9.77.
Turning to “TAATGTATTATATTTTGTTTTCTTCCACCAAAAAAA [XGTACX_negctrl_site64]”, the “gcPBM binding intensity (ln)” value amounted to 6.41.
As for TGTATGTATAATTGAGTGCACAGAAAAAAAAAAGAA, the figure is 10.6; as for “ATCTAAATTTTTCCATGTACATATACTTTTATGCAT [XGTACX_site2683]”, 7.08.
As for “AAAAAAATAAATAAATGTACACATATATATATATAT [XGTACX_site4350]”, the figure is 9.25; as for ATATATATCTTTTGTGTGCACATATATATAATATAT, 10.9; as for “ATATATATATTTATAGTGCATTTATATTAAAATATC [GTGCAC_site9818]”, 8.5.
Turning to CTGTACACTTAAACGGTGCAAAAAGAAAAAAAAGAA, the “gcPBM binding intensity (ln)” value turned out to be 10.6.
TTTTTAATTTATTGTGTGCACACAACTATGAGTTTT: the “gcPBM binding intensity (ln)” value stood at 10.3.
For “TTTTGTTATAAATAATGTACATATTTATTTAAAATT [XGTACX_site6610]” the value was 6.25; for “TCGTACTTGTATTATGCACACATATAATTAAACATA [CACACA_site9089]”, 10.5.
For “TTTATTAATAGACACACACACACACGCAAAATAAAA [CACACA_site6255]” the value was 7.16; for “TTTATTATATGCACACGTACATATAATATATATATA [XGTACX_site4108]”, 10.8; for “TCATTGAAAATTGTTGCACACATAATAATTAAATAT [CACACA_site8554]”, 9.46.
Regarding “GTATATAATTTATGTGCACACACTCCTATTTTTAGC [CACACA_site49]”, the “gcPBM binding intensity (ln)” value amounted to 11.1.
For “ATATATTTTATACATACACACATATATATATTTTTT [CACACA_site3940]”, the “gcPBM binding intensity (ln)” value is 6.83.
As for “TATGTACACCCATATACACACCTCTATAATATATAT [CACACA_site4563]”, the “gcPBM binding intensity (ln)” value came to 7.13.
For “AAATTATTAAGTGATATAATATTCTATAGATGGGGA [CACACA_negctrl_site168]” the value was 6.76; for “TAACTTCAAAAATCTTGTACATAAATATATAAAACA [XGTACX_site8574]”, 6.29; for “CACACGCACGGACACACACACATATAAAATCTATAT [CACACA_site6428]”, 7.73.
In the case of “TATAACAAGTTATAAAGTACAAATGTTGAATTTTAT [XGTACX_site4673]”, the “gcPBM binding intensity (ln)” value was 6.07.
As for “GTGTGCAAAAATTGTTGTACATTATATATAAAAAAA [XGTACX_site3246]”, the figure is 10.6; as for “CACAAAAAGAAACACACACACATATATATTTATTAT [CACACA_site3646]”, 6.73.
For “ATATCGTTATTTTTATGTACTAAAATATTTAATTAT [XGTACX_site3516]” the value was 7.03; for “CAAAATGATATGACAACACACAACCTATAGTAAGAC [CACACA_site1287]”, 6.91.
As for AATATTCAATATAAAGTGCATTATTGTGGACCTAAT, the figure is 8.94.
With GCGTGTGTACAATGAGTGCATATCTAAAGGGAAGAT, the “gcPBM binding intensity (ln)” value was found to be 9.43.
As for “GTTTTTAATGTTTTGACATGCAATATTAAAAATAAT [TGCATGCA_site174]”, the figure is 6.57; as for “TATAAAAATAAGCACACACACAAATATATATTTATT [CACACA_site922]”, 6.77; as for “AGTACATTATAGAATACACACCTATATATATATATA [CACACA_site4447]”, 9.29.
For “TGCAAAAAATTCCACACACACACACGCATATAAATA [CACACA_site6696]” the value was 6.72; for “CTTGTCATTTGGCACACACACATGTATAGGTTATTA [CACACA_site5656]”, 6.72.
For “ATATTAAAGCCTTTTTGTACATATAAATAAACATAG [XGTACX_site4667]” the value was 6.66; for “TATGTGCATATAAACTCACACATTGTATATTACATG [CACACA_site6106]”, 10.9.
“ATATATATATATTGCACACACAATTATTATTATTAT [CACACA_site2299]”: the “gcPBM binding intensity (ln)” value stood at 10.6.
As for “AAGGGTTGCCTGTGTAGTACATATATATATATATAT [XGTACX_site8555]”, the figure is 9.24; as for “GCACATATGAATATAATACACACTTGTATTATTAAT [CACACA_site1841]”, 6.59; as for “AAGTTTTCTTAAAGATGTACTTTTTAAAAATAAAAT [XGTACX_site3063]”, 6.15.
Take “ATTAAAAAAAAAAAAAAAAAAAAAAAAAAAAAAAAA [CACACA_negctrl_site1060]”: the “gcPBM binding intensity (ln)” value stood at 6.3.
“TTAATACATATATATATATTATATATATATATATAT [TGCATGCA_negctrl_site177]”: the “gcPBM binding intensity (ln)” value came to 8.89.

(Values after the supplement of paper PMC11417369.)
